For 16 molecules, composite z-score results are on record in PubChem BioAssay.

The target of this test is Torsin-1A-interacting protein 1 (Homo sapiens) (UniProt Q5JTV8). Put plainly: LAP1 binders from COS7 cell lysate, primary screen, small-molecule microarray, 635/667 nm fluorescence (AID 1116). To be noted: COS7-hLAP1 lysate binding, 635 nm fluorescence, higher = more signal.
Sequence of Torsin-1A-interacting protein 1 (Homo sapiens) (Q5JTV8 whole entry, looked up): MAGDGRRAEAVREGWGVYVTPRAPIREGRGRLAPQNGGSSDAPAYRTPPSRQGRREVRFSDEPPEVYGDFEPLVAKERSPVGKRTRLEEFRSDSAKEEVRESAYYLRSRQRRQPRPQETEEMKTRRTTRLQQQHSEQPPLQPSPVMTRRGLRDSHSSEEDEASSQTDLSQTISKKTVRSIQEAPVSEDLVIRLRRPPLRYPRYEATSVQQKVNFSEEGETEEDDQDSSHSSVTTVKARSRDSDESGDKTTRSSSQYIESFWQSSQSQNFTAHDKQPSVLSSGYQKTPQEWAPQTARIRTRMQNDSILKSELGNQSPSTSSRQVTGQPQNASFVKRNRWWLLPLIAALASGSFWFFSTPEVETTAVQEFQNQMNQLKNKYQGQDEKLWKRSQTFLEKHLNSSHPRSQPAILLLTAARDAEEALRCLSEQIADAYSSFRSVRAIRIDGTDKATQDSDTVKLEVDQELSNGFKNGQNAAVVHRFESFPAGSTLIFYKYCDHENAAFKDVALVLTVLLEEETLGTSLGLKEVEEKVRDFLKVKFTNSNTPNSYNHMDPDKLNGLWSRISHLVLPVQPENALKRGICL
Molecule `[N-]=[N+]=Nc1ccccc1C[C@]1(C(=O)NCCN2CCOCC2)COC(c2ccc(OCCCO)cc2)=N1` yielded a composite z-score of 0.101.

In turn, `CC(C)C(CO)N1C(=O)[C@@H]2C3C(=O)OCCC/C=C\[C@H]3OC23C=CCN(c2ccc4ccccc4c2)C(=O)[C@@H]13` (stereo partly specified) had a composite z-score of -0.427.

`C=C(/C(=C/C[C@H](OC(=O)c1ccncc1)c1ccc(CO)o1)c1cnc2ccccc2c1)C(C)C` had a composite z-score of 0.854. `C=CCOC(=O)[C@@H]1[C@H]2C(=O)O[C@H](c3ccccc3)[C@H](c3ccccc3)N2[C@H](c2ccc(OCCOC(=O)[C@@H]3C[C@@H]4C(=O)N[C@@H](CCCC[N+](C)(C)C)C(=O)N4[C@@H]3c3ccc(O)cc3)cc2)[C@@]12C(=O)Nc1ccc(I)cc12` returned a composite z-score of 1.36. The result for `CCCCC(O)C1C=CC2C(=O)N(C)C(=O)C2N1N(c1ccccc1)c1ccccc1` (stereo unspecified) reads 1.41; that for `CCCC=C(CCC)[C@@H](NC(=O)c1cccs1)c1ccc(C(=O)OC)cc1`, 0.406. Turning to `Cc1ccccc1C(O)C1C=CC2C(=O)NC(=O)C2N1Nc1ccccn1` (stereo unspecified), the composite z-score came out at 0.692. Take `C=CCNC(=O)[C@@H]1[C@H]2C(=O)O[C@H](c3ccccc3)[C@H](c3ccccc3)N2[C@H](c2ccccc2OCCO)[C@@]12C(=O)N(C(=O)OCCOC)c1ccc(C#CC3(O)CCCCCC3)cc12`: the composite z-score was 1.35. On to `CCCNC(=O)[C@@H]1c2ccccc2C(=O)N(Cc2ccc(OC(F)(F)F)cc2)[C@H]1c1ccc(CO)cc1`, for which the composite z-score came out at 0.448. `CCCNC(=O)[C@@]1(C)c2ccccc2C(=O)N(c2ccc(C)cn2)[C@H]1c1ccc(CO)cc1` yielded a composite z-score of 0.311.

As for `COc1cc2c(cc1O)C(c1ccc(CN3CCCC3)cc1)N(Cc1cc3c(cc1Br)OCO3)CC2` (stereo unspecified), the composite z-score came to 0.16. The result for `CCOC(=O)C[C@H]1[C@H](OC(=O)Cc2ccc3c(c2)OCO3)[C@@H](NC(=O)C2CCCCC2)c2cc(OCCCO)ccc2N1C(=O)c1ccccc1` reads 0.653; that for `O=C(NCc1ccc(F)cc1)[C@H]1C[C@H]2C(=O)NCC(=O)N2[C@H]1c1ccc(O)cc1`, 0.605. `CN(C)c1ccc(C(O)C2C=CC3C(=O)NC(=O)C3N2Nc2ccccn2)cc1` (stereo unspecified) gave a composite z-score of -0.269. `COc1ccc([Si](C)(C)[C@@H]2[C@@H](CC(=O)N(CCO)Cc3ccccc3)O[C@]3(C(=O)N(Cc4cccc(N5CCCCC5=O)c4)c4ccccc43)[C@H]2C)cc1` yielded a composite z-score of 0.761. `CCOC(=O)C[C@H]1[C@H](OC(=O)c2ccc(C(=O)c3ccccc3)cc2)[C@@H](NC(=O)C2CCCCC2)c2cc(OCCCO)ccc2N1C(=O)c1ccc2ccccc2n1` yielded a composite z-score of 0.805.
